# Source: article PMC10812921, “Transcriptional Coactivator BOB1 (OBF1, OCA-B) Modulates the Specificity of DNA Recognition by the POU-Domain Factors OCT1 and OCT2 in a Monomeric Configuration”
# Legend:
# POU1 (OCT1 POU domain) = POU1 (OCT1 POU domain) (human, UniProt P14859 260-458); test: EMSA-SELEX-seq; no BOB1; 20 mM Tris-HCl pH 7.6, 140 mM NaCl, 10% glycerol, 0.5 mM EDTA, 0.05% Triton X-100, 0.1 mg/mL BSA, 0.1 mg/mL poly(dI-dC), 5 mM DTT, room temperature, 20 min; high values mean tight binding; conditions: protein: recombinant; dsDNA, one strand shown
# Chain of POU1 (OCT1 POU domain) (P14859 260-458): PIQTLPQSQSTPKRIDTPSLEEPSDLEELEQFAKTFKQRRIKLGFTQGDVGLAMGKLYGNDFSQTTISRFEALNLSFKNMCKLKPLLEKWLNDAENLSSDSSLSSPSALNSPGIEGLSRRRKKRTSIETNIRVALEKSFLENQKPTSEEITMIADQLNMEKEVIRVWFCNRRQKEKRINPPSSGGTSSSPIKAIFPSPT
# Method in brief: (§1)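 Binding preference means the percentage of sequenced 8-mers matching a motif pattern. Tagged POU-domain proteins (30 ng), expressed in E. coli BL21, purified under denaturing conditions and renatured, were mixed with 300 ng of a PCR-amplified double-stranded random 35-nt library, with or without 28 ng coactivator protein, for 20 min at RT in 20 μL Tris–HCl pH 7.6 binding buffer. Selection was repeated over four rounds of excising complex bands from native 6% PAGE, eluting and PCR amplification, followed by Illumina sequencing.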
# POU2 (OCT2 POU domain) = target: T1, POU2 (OCT2 POU domain) (human, UniProt P09086 175-386); test: as above; conditions: protein: recombinant; dsDNA, one strand shown
# T1 sequence: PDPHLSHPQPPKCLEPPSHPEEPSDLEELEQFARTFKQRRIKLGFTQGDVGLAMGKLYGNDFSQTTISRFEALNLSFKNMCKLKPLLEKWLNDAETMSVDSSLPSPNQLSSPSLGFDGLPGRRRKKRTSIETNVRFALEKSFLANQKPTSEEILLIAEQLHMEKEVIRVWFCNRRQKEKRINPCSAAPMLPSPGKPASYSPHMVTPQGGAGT
# Method in brief: as §1
# [1] = target: POU1 (OCT1 POU domain);BOB1 (OBF1, OCA-B) (human;human, UniProt P14859;Q16633 260-458;1-256, |); test: EMSA-SELEX-seq; with BOB1 (ternary complex band); 20 mM Tris-HCl pH 7.6, 140 mM NaCl, 10% glycerol, 0.5 mM EDTA, 0.05% Triton X-100, 0.1 mg/mL BSA, 0.1 mg/mL poly(dI-dC), 5 mM DTT, room temperature, 20 min; high values mean tight binding; conditions: protein: recombinant;recombinant; copies: 1;1; dsDNA, one strand shown
# Method in brief: as §1
# [2] = target: T2, POU2 (OCT2 POU domain);BOB1 (OBF1, OCA-B) (human;human, UniProt P09086;Q16633 175-386;1-256, |); test: as above; conditions: protein: recombinant;recombinant; copies: 1;1; dsDNA, one strand shown
# T2 sequence 1: T1 sequence
# T2 sequence 2: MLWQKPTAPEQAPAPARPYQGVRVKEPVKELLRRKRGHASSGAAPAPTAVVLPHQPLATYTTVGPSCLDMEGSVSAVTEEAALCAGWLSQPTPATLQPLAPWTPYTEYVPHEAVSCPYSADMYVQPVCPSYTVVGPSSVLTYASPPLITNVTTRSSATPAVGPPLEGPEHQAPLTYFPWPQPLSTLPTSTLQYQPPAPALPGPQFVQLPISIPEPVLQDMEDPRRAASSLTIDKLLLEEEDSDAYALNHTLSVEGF
# Method in brief: as §1
Sequence,binding signal (POU1 (OCT1 POU domain)),binding signal (POU2 (OCT2 POU domain)),binding signal [1],binding signal [2]
ACTATAAC,0.0156 % of ANNNNAAN 8-mers,0.0196 % of ANNNNAAN 8-mers,0.023 % of ANNNNAAN 8-mers,0.0239 % of ANNNNAAN 8-mers
ATCTAAAC,0.0229 % of ANNNNAAN 8-mers,0.0374 % of ANNNNAAN 8-mers,0.0379 % of ANNNNAAN 8-mers,0.0495 % of ANNNNAAN 8-mers
ATATTAAG,0.196 % of ANNNNAAN 8-mers,0.214 % of ANNNNAAN 8-mers,0.0882 % of ANNNNAAN 8-mers,0.117 % of ANNNNAAN 8-mers
AACTAAAG,0.024 % of ANNNNAAN 8-mers,0.0311 % of ANNNNAAN 8-mers,0.0293 % of ANNNNAAN 8-mers,0.0355 % of ANNNNAAN 8-mers
ATTGGAAC,0.0313 % of ANNNNAAN 8-mers,0.0426 % of ANNNNAAN 8-mers,0.0304 % of ANNNNAAN 8-mers,0.0388 % of ANNNNAAN 8-mers
ATCATAAC,0.0324 % of ANNNNAAN 8-mers,0.0374 % of ANNNNAAN 8-mers,0.023 % of ANNNNAAN 8-mers,0.0322 % of ANNNNAAN 8-mers
ATTAGAAT,0.5 % of ANNNNAAN 8-mers,0.61 % of ANNNNAAN 8-mers,0.133 % of ANNNNAAN 8-mers,0.18 % of ANNNNAAN 8-mers
ACACAAAC,0.0236 % of ANNNNAAN 8-mers,0.019 % of ANNNNAAN 8-mers,0.0398 % of ANNNNAAN 8-mers,0.0297 % of ANNNNAAN 8-mers
ACATGAAC,0.0244 % of ANNNNAAN 8-mers,0.0334 % of ANNNNAAN 8-mers,0.0304 % of ANNNNAAN 8-mers,0.019 % of ANNNNAAN 8-mers
ATGCTAAT,1.85 % of ANNNNAAN 8-mers,1.82 % of ANNNNAAN 8-mers,0.249 % of ANNNNAAN 8-mers,0.283 % of ANNNNAAN 8-mers
ATGGCAAT,0.0545 % of ANNNNAAN 8-mers,0.0719 % of ANNNNAAN 8-mers,0.0484 % of ANNNNAAN 8-mers,0.0578 % of ANNNNAAN 8-mers
AGGATAAG,0.0496 % of ANNNNAAN 8-mers,0.0558 % of ANNNNAAN 8-mers,0.0523 % of ANNNNAAN 8-mers,0.0479 % of ANNNNAAN 8-mers
ACCTTAAC,0.0118 % of ANNNNAAN 8-mers,0.0173 % of ANNNNAAN 8-mers,0.0152 % of ANNNNAAN 8-mers,0.0149 % of ANNNNAAN 8-mers
AGTACAAG,0.029 % of ANNNNAAN 8-mers,0.0253 % of ANNNNAAN 8-mers,0.0359 % of ANNNNAAN 8-mers,0.0297 % of ANNNNAAN 8-mers
AGGGGAAC,0.0416 % of ANNNNAAN 8-mers,0.0414 % of ANNNNAAN 8-mers,0.0355 % of ANNNNAAN 8-mers,0.0487 % of ANNNNAAN 8-mers
ATGGAAAA,0.233 % of ANNNNAAN 8-mers,0.162 % of ANNNNAAN 8-mers,0.289 % of ANNNNAAN 8-mers,0.147 % of ANNNNAAN 8-mers
AATCTAAG,0.0553 % of ANNNNAAN 8-mers,0.0587 % of ANNNNAAN 8-mers,0.062 % of ANNNNAAN 8-mers,0.0545 % of ANNNNAAN 8-mers
ACGCAAAA,0.151 % of ANNNNAAN 8-mers,0.0944 % of ANNNNAAN 8-mers,0.277 % of ANNNNAAN 8-mers,0.157 % of ANNNNAAN 8-mers
ACCAAAAG,0.0236 % of ANNNNAAN 8-mers,0.0196 % of ANNNNAAN 8-mers,0.0273 % of ANNNNAAN 8-mers,0.019 % of ANNNNAAN 8-mers
ATAGGAAG,0.0576 % of ANNNNAAN 8-mers,0.0696 % of ANNNNAAN 8-mers,0.0585 % of ANNNNAAN 8-mers,0.0561 % of ANNNNAAN 8-mers
ATAATAAT,0.273 % of ANNNNAAN 8-mers,0.353 % of ANNNNAAN 8-mers,0.11 % of ANNNNAAN 8-mers,0.143 % of ANNNNAAN 8-mers
AAATTAAT,0.415 % of ANNNNAAN 8-mers,0.478 % of ANNNNAAN 8-mers,0.244 % of ANNNNAAN 8-mers,0.287 % of ANNNNAAN 8-mers
ACCCAAAA,0.0214 % of ANNNNAAN 8-mers,0.015 % of ANNNNAAN 8-mers,0.0246 % of ANNNNAAN 8-mers,0.0206 % of ANNNNAAN 8-mers
